Screens deposited in PubChem by several laboratories.
Most compounds without a hit are left out; they make up all but 4.2% or so of the library.
PfHsp90 yeast 2 – growth inhibition of yeast expressing Plasmodium Hsp90. inhibition, % at 9.4 µM. S. cerevisiae expressing PfHsp90, BacTiter-Glo ATP, 48 h; yeast lacking PDR1 and PDR3 efflux regulators. actives 0.32% (n = 310,000);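 active = every replicate shows inhibition above about 80%, whatever the replicate mean, limit read from the data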;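 also: 0% = DMSO neutral controls and 100% = 20 µM radicicol positive controls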
NALP3 yeast inh – inhibitors of NALP3 inflammasome in yeast. Yeast reconstituted NLRP3/ASC/caspase-1, beta-gal luminescence, 24 h. inhibition, % at 10 µM. actives 0.39% (n = 330,000);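 active = inhibition of 50% or more; inactive = inhibition below 50%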;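 also: plate controls were induced DMSO wells for no effect and uninduced yeast grown without galactose for full effect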
tim10-1 inh – inhibits growth of tim10-1 mutant yeast | S. cerevisiae tim10-1 ts strain growth, BacTiter-Glo, 24 h | inhibition, % at 20 µM | actives 2.2% (n = 330,000) | AID 463190;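 active = inhibition of at least 40%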;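 also: mutant grown at 25 °C; 0% = DMSO wells with yeast and 100% = wells holding no yeast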
tim23-1 inh – tim23-1 yeast growth inhibition; S. cerevisiae tim23-1 growth, BacTiter-Glo luminescence, 24 h; inhibition, % at 20 µM; actives 1.3% (n = 330,000);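 active = growth inhibition of the mutant yeast at or above 50%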;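 also: temperature-sensitive mutant grown at 25 °C; plate controls were DMSO-treated mutant yeast for no effect and medium wells lacking yeast for full effect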
TIM10 inh – growth inhibitors of TIM10 yeast strain | S. cerevisiae TIM10 strain growth, BacTiter-Glo luminescence, 24 h | inhibition, % at 10 µM | actives 1.4% (n = 330,000) | AID 463195;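 active = inhibition of 40% or more at the single tested concentration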;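 also: wild-type TIM10 isogenic control strain grown at permissive 25 °C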
NALP1 yeast inh – blocks the NALP1 inflammasome reconstituted in yeast; S. cerevisiae NALP1/ASC/caspase-1 growth, X-gal OD620, 72 h; inhibition, % at 10 µM; actives 0.61% (n = 280,000); AID 2071; in the data active = inhibition mostly above about 24%, no sharp cut-off; inactive = mostly below about 32%
The depositor's hits bear a star; nt = no result given.

SMILES	PfHsp90 yeast 2	NALP3 yeast inh	tim10-1 inh	tim23-1 inh	TIM10 inh	NALP1 yeast inh
COc1ccc(-c2cc3cc(OC)c(OC)cc3c(C)n2)cc1C	-17	9	14	37	19	nt
COc1cc(OC)cc(N2C(=O)CC(N3CCC(C(=O)N4CCCCC4)CC3)C2=O)c1 (stereo not given)	82*	17	26	21	14	17
COc1ccc(CNC(=O)c2cc3c(=O)n4cccc(C)c4nc3n(CC3CCCO3)c2=N)cc1 (stereo not given)	-8	25	2	10	2	36*
CC(C(=O)N1CCCC1)N(c1ccccc1)S(C)(=O)=O (stereo not given)	23	19	-10	8	-5	12
CC1=CN2C(=N)/C(=C/c3ccc([N+](=O)[O-])o3)C(=O)N=C2S1	97*	nt	nt	nt	nt	19
Cc1c(-n2c(-c3ccccc3)nc3ccccc3c2=O)c(=O)n(-c2ccccc2)n1C	4	1	7	9	-8	-7
CCN(CC)Cc1ccc(OC)c(Cl)c1	nt	-1	-13	-17	4	0
CCCCCn1c(=O)[nH]c2cc(C(=O)NCCCN3CCC(C)CC3)ccc2c1=O	-5	-8	13	3	-14	32*
CC(Oc1cccc(Cl)c1)C(=O)Nc1ccc(N2CCOCC2)cc1N1CCOCC1 (stereo not given)	-35	14	25	41	16	nt
Cc1nc(NC2=NCN(CCc3ccccc3)CN2)nc2ccccc12	nt	nt	nt	nt	nt	37*
Cc1cc(Nc2cccc(F)c2)nc(NCc2ccccc2)n1	-1	16	-8	-6	15	72*
Cc1ccc(/C=C/C(=O)OCC(=O)NC(=O)NCc2ccco2)cc1	4	16	21	13	2	nt
Oc1ccc(N=Nc2ccc3ccccc3c2)cc1	108*	42	-62	-16	6	21
COc1ccc(-c2cc(N)n(S(=O)(=O)c3ccc(F)cc3)n2)cc1OC	1	5	0	-2	1	12
CC(=NNC(=S)Nc1ccccc1Cl)c1ccccn1	99*	nt	nt	nt	nt	nt
O=C(Nc1ncccc1Cl)c1cc2ccccc2o1	-3	20	2	12	4	3
O=C(O)CN(c1ccccn1)S(=O)(=O)c1ccccc1	-3	4	2	29	15	43*
COc1ccc(N(C(=O)c2ccncc2)S(=O)(=O)c2ccc(Cl)cc2)cc1	97*	15	-33	-186	-90	6
N#CCOC(=O)c1c2c(nc3ccccc13)CCC2	-11	34	-4	23	-2	-9
COc1ccc(-c2noc(CSc3nc(-c4ccccc4)cc(=O)[nH]3)n2)cc1	-24	1	16	-1	7	40*
CN1C(=O)/C(=N/OC(=O)c2ccccc2)c2ccccc21	137*	7	-25	-20	19	1
COc1ccc(OC)c(S(=O)(=O)Nc2ccc(O)c3ccccc23)c1	8	12	18	17	11	104*
Cc1cc(C)cc(N(CCC#N)C(=O)COC(=O)c2ccc(OCc3c(C)noc3C)cc2)c1	6	-9	11	19	15	nt
O=C(Nc1ccc(Cl)cn1)c1ccc2ccccc2n1	-4	-8	8	15	17	0
Cc1cc(C)c2[nH]c(=O)c(C(c3nnnn3C(C)(C)C)N(Cc3ccco3)CC3CCCO3)cc2c1 (stereo not given)	14	4	21	12	29	38*
SMILES	PfHsp90 yeast 2	NALP3 yeast inh	tim10-1 inh	tim23-1 inh	TIM10 inh	NALP1 yeast inh
Cc1cccc(C)c1OCC(=O)NNC(=S)NC(=O)C1CC1	104*	33	8	37	2	6
Cc1ccc(S(=O)(=O)NCCC(=O)OCc2ccc([N+](=O)[O-])cc2)cc1C	-7	2	0	14	-4	nt
Cc1cc2c(cc1C)CSC(c1c(O)ccc3ccccc13)SC2	100*	21	17	-51	28	15
O=C(O)c1cc(NN=C2c3ccccc3-c3ccccc32)ccc1Cl	-16	15	8	24	-5	-2
CCCC1COC(Cn2cncn2)(c2ccc(C)cc2)O1 (stereo not given)	99*	20	-209	-252	-61	20
CC(C)[C@H](NC(=O)c1ccc(F)cc1)C(=O)NC1=NCCS1	-22	-3	16	0	15	-1
Cc1ccnc(NC(=O)c2cc(S(=O)(=O)N3CCCCC3)ccc2Cl)c1	-13	9	28	25	2	40*
CN(C)c1cc(-c2ccc(Cl)cc2Cl)oc(=O)c1Cl	-7	42	-21	41	-31	-4
O=C1[C@@H](Oc2ccccc2)[C@@H](c2ccncc2)N1c1ccncc1	23	nt	-4	14	-8	nt
Cc1cccc(C)c1-n1nnnc1C(C)(C)N1CCN(N=O)CC1	9	-12	8	12	2	37*
CC(C)(C)C(O)C(Cc1ccccc1Cl)n1cncn1 (stereo not given)	92*	13	-43	-81	-66	15
O/N=C/c1ccc(-c2ccccc2OC(F)(F)F)o1	-38	10	8	16	13	36*
CC(=O)c1ccc(S(=O)(=O)N2CCN(C(=O)CSC(=S)N3CCCC3)CC2)cc1	nt	-4	-12	1	-8	nt
Cc1cc(C)n2ncc(/C(N)=N/OC(=O)Nc3ccccc3)c2n1	4	17	-2	0	16	-11
CC(C)Cc1csc(NC(=O)c2ccccc2Cl)c1C(=O)O	0	-15	12	10	6	13
CC(C)CC(c1nnnn1Cc1cccs1)N1CCN(c2nc3ccccc3s2)CC1 (stereo not given)	33	-3	30	1	28	20
O=C(Nc1ccccc1Cl)c1ccc(Cl)cc1Cl	-6	-4	-3	3	4	-16
CCN(CC)CC(C(=O)N(CC)CC)P(=O)(c1ccccc1)c1ccccc1 (stereo not given)	8	21	12	12	12	42*
O=S(=O)(c1ccc(F)cc1)c1snnc1-c1ccccc1	20	nt	nt	nt	nt	6
O=C(COC(=O)Cn1[nH]c(=O)c2ccccc2c1=O)NNC(=O)c1ccc(Br)cc1	nt	22	-9	-2	4	nt
